Screens deposited in PubChem by National Center for Advancing Translational Sciences (NCATS).
Hits are enriched below; roughly 2.4% of the tested compounds scored in any of these assays.
D2 PAM-1: positive allosteric modulators of human D2 dopamine receptor | AID 624464 | actives 0.23% (n = 360,000) | DiscoveRx D2 beta-arrestin cells, luminescence, 90 min; 100% = 57 uM dopamine signal | potentiation, % (test concentration not listed); in the data active = potentiation above about 50%; inconclusive = mostly about 30% to 49%
Target sequence (P14416 whole entry, looked up): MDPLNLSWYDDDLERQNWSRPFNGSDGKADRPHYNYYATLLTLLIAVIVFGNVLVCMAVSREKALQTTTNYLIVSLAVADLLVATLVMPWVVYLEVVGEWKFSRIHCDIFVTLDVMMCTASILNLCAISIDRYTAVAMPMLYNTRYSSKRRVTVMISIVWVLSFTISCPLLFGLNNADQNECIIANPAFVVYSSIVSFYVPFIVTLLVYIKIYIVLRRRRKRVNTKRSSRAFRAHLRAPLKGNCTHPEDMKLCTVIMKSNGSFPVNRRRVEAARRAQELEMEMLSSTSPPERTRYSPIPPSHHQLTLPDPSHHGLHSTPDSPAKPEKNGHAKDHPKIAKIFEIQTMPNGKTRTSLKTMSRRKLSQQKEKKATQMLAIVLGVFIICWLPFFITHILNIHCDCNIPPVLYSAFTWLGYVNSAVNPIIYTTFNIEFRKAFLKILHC
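PathHunter D2 cells, attached overnight at 37 deg C, received compound in DMSO plus dopamine at EC20 (50 nM final) for 90 min at 37 deg C. Beta-arrestin recruitment was read as luminescence after 1 h with detection reagent at ambient temperature.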
D2 PAM-2: D2 dopamine receptor (human) potentiation; HEK293 T-REx D2, calcium flux, EC20 dopamine potentiation; P14416; potentiation, % at 10 µM; actives 0.34% (n = 340,000);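 active = potentiation over 3 SD above the plate norm, cut at about 30% in these data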; note: 0% is about no effect
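Calcium flux readout, no-wash dye, 1 read/s. Inducible HEK293 Trex D2 line, overnight 30 C. Compound alone 180 s (agonist flags), then EC20 dopamine, another 180 s to score potentiation.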
D2 ag-1: activates the human D2 dopamine receptor; P14416; DiscoveRx PathHunter D2 beta-arrestin, luminescence, 90 min; 100% = 57 uM dopamine signal; activation, % (no concentration beside the values); actives 0.084% (n = 360,000); AID 624465; in the data active = activation above about 40%; inconclusive = between about 15% and that limit
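DiscoveRx PathHunter D2 beta-arrestin cells (2,100/well) attached overnight, then compound-stimulated 90 min at 37 C in HBSS/10 mM HEPES/0.1% Tween-20 buffer; beta-galactosidase complementation read by luminescence after 1 h at ambient temperature. Dopamine 57 uM final (EC100) as control.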
D2 antagonist: antagonists of human D2 dopamine receptor; HEK293 TREx D2 cells, calcium flux, dopamine EC80; inhibition, % at 10 µM; actives 2% (n = 340,000); AID 485344; in the data active = inhibition above about 30%; inactive = below that, where a call was filed; note: 0% is about no effect
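Tetracycline-induced HEK293 TREx cells expressing D2 receptor forced-coupled to calcium signalling, loaded with no-wash calcium dye. Compounds added and calcium flux read 180 s, then dopamine added at EC80 and read a further 180 s.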
D2 ag-2: activates the human D2 dopamine receptor. activation, % at 2 µM. P14416. actives 0.53% (n = 340,000). HEK293 T-REx D2 cells, calcium flux agonist mode;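 active = activation over 3 SD above normal in the single-dose calcium agonist read, cut at about 30% in these data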; note: 0% is about no effect
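Calcium-flux readout, 1 cycle/sec over 180 s following compound pin transfer, in inducible HEK293 Trex D2 cells (force-coupled); dopamine controls included. Positive calcium responses during this window marked compounds as potential agonists.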
* = called active by the depositor.

How did O=C(CN1CCN(c2ccc(O)cc2)CC1)N1CCc2ccccc21 do in these assays?
D2 PAM-1: -4; D2 PAM-2: -25; D2 ag-1: 9; D2 antagonist: 40*; D2 ag-2: 0

What do the screens show for `c1ccc(-c2cnc(SCCN3CCOCC3)n2CC2CCCO2)cc1` (stereo not given)?
D2 PAM-1: -16; D2 PAM-2: -9; D2 ag-1: 1; D2 antagonist: 34*; D2 ag-2: 0

Results for O=C(O)c1ccc(Cl)c(NC(=S)NC(=O)c2cccc(COc3ccccc3)c2)c1 ?
D2 PAM-1: -4; D2 PAM-2: 12; D2 ag-1: 2; D2 antagonist: 36*; D2 ag-2: -1

What do the screens show for `CCCCNC(=O)c1ccc2c(c1)N(C)C(=O)c1ccccc1S2`?
D2 PAM-1: -13; D2 PAM-2: -9; D2 ag-1: 1; D2 antagonist: -27; D2 ag-2: -1

How did CC(=O)c1ccc2c(c1)C1C=CCC1C(c1ccc(S(=O)(=O)N3CCOCC3)cc1)N2 (stereo not given) do in these assays?
D2 PAM-1: 61*; D2 PAM-2: 14; D2 ag-1: 10; D2 antagonist: 3; D2 ag-2: 1

What do the screens show for `Fc1ccc(C2Nc3cccc4cccc(c34)N2)cc1`?
D2 PAM-1: -1; D2 PAM-2: -1; D2 ag-1: 8; D2 antagonist: -5; D2 ag-2: 1

How did Cc1[nH]c2ccccc2c1C(c1ccncc1)N1CCN(c2ccccn2)CC1 (stereo not given) do in these assays?
D2 PAM-1: 3; D2 PAM-2: -21; D2 ag-1: 0; D2 antagonist: 15; D2 ag-2: 35*

What do the screens show for `CC(=O)c1ccc(N2CCN(C(=O)/C=C/c3ccc(S(=O)(=O)N4CCOCC4)cc3)CC2)cc1`?
D2 PAM-1: -7; D2 PAM-2: -8; D2 ag-1: -3; D2 antagonist: 50*; D2 ag-2: 1

Results for Cn1nnc2cc(C(=O)Nc3ccccc3)ccc21 ?
D2 PAM-1: -2; D2 PAM-2: 11; D2 ag-1: -3; D2 antagonist: 13; D2 ag-2: 1

Results for O=c1oc2c(CN3CCCCCC3)c(O)ccc2cc1-c1nc2ccccc2[nH]1 ?
D2 PAM-2: -6; D2 antagonist: 14; D2 ag-2: 77*

What do the screens show for `CC1(C)Oc2ccc3ccc(=O)oc3c2C(N2CCCCC2)C1O` (stereo not given)?
D2 PAM-1: -2; D2 PAM-2: -7; D2 ag-1: -3; D2 antagonist: -10; D2 ag-2: -1

What do the screens show for `COc1ccccc1C(=O)NCC(=O)N1CC=C(c2ccccc2)CC1`?
D2 PAM-1: -13; D2 PAM-2: -6; D2 ag-1: 2; D2 antagonist: 30*; D2 ag-2: -1

What do the screens show for `CCc1nnc(NC(=O)CSc2nnc(-c3ccncc3)n2C)s1`?
D2 PAM-1: -5; D2 PAM-2: 31*; D2 ag-1: -3; D2 antagonist: -16; D2 ag-2: 1

What do the screens show for `COc1ccc(C(=O)C(CCCCC(CN(C)C)C(=O)c2ccc(OC)cc2)CN(C)C)cc1` (stereo not given)?
D2 PAM-1: -35; D2 ag-1: -1

What do the screens show for `CC(C)C(C)N(Cc1cccc(C(=O)O)c1)C(=O)c1ccc2ccccc2n1` (stereo not given)?
D2 PAM-1: -3; D2 ag-1: 0

What do the screens show for `CCN1CCN(c2nc3ccccn3c(=O)c2/C=C(\C#N)S(=O)(=O)c2ccccc2)CC1`?
D2 PAM-1: -21; D2 PAM-2: -5; D2 ag-1: -8; D2 antagonist: 34*; D2 ag-2: -1

What do the screens show for `CCCn1cc(S(=O)(=O)c2cc(C)ccc2C)c(=O)c2cc(F)c(N3CCN(CC)CC3)cc21`?
D2 PAM-2: -28; D2 ag-2: 2

How did Cc1[nH]c2ccccc2c1CCNC(=O)c1ccc2c(c1[N+](=O)[O-])C(=O)c1ccccc1C2=O do in these assays?
D2 PAM-1: 93*; D2 PAM-2: -9; D2 ag-1: inconclusive; D2 antagonist: -5; D2 ag-2: 0

Results for COc1cccc(-c2nnc(SCC(=O)N(C(C)C)C(C)C)o2)c1 ?
D2 PAM-1: -11; D2 PAM-2: 31*; D2 ag-1: -2; D2 antagonist: -1; D2 ag-2: 0

How did COc1ccc(-c2cc3ccccc3n2CC(O)Cn2nc(C)cc2C)cc1 (stereo not given) do in these assays?
D2 PAM-1: -12; D2 PAM-2: 8; D2 ag-1: -5; D2 antagonist: -13; D2 ag-2: 1

How did CCOC(=O)N1CCC(NC(=O)c2ccc3c(c2)N(Cc2ccc(Cl)cc2)C(=O)c2ccccc2S3(=O)=O)CC1 do in these assays?
D2 PAM-2: -1; D2 ag-2: 1

What do the screens show for `COc1ccc(C2C(O)C(c3c[nH]c4ccccc34)=NN2C(=O)CCl)cc1` (stereo not given)?
D2 PAM-1: 6; D2 PAM-2: -4; D2 ag-1: -4; D2 antagonist: 32*; D2 ag-2: 0

How did COc1ccc(Cl)cc1C(=O)NCCS(=O)(=O)N1CCN(c2ccccc2OC)CC1 do in these assays?
D2 PAM-2: -11

What do the screens show for `COc1ccc(NS(=O)(=O)c2ccc(NC(=O)c3ccccn3)cc2)cc1`?
D2 PAM-1: 0; D2 PAM-2: 73*; D2 ag-1: 13; D2 antagonist: -1; D2 ag-2: 0

How did COc1ccc(N2CCN(C(=O)CS(=O)(=O)c3cccc4nsnc34)CC2)cc1 do in these assays?
D2 PAM-2: 10; D2 ag-2: 2

What do the screens show for `Cn1c(=O)oc2cc(S(=O)(=O)NCCN3CCCCCC3)ccc21`?
D2 PAM-1: 9; D2 PAM-2: -9; D2 ag-1: 0; D2 antagonist: 15; D2 ag-2: 1

What do the screens show for `COc1ccc(C)cc1NC(=O)CNC(c1ccccc1)c1ccccc1`?
D2 PAM-1: -11; D2 PAM-2: 5; D2 ag-1: -3; D2 antagonist: 37*; D2 ag-2: 1

Results for O=C(CN1C(=O)COc2ccc(S(=O)(=O)N3CCCC3)cc21)N1CCN(c2cccc(C(F)(F)F)c2)CC1 ?
D2 PAM-2: -1

Results for CCN(CC(=O)Nc1cc(Cl)ccc1C)C(=O)Cc1sc(C)nc1-c1ccc(F)cc1 ?
D2 PAM-1: -2; D2 PAM-2: -42; D2 ag-1: -5; D2 antagonist: 75*; D2 ag-2: 0

How did CC(=O)N(C(C)=O)N1C(=O)c2cccc3c(N4CCOCC4)ccc(c23)C1=O do in these assays?
D2 PAM-1: -12; D2 PAM-2: 3; D2 ag-1: 8; D2 antagonist: -3; D2 ag-2: 9

Results for Cc1ccc(-n2nc3c(c2NC(=O)c2ccco2)CS(=O)C3)c(C)c1 (stereo not given) ?
D2 PAM-1: 2; D2 PAM-2: -1; D2 ag-1: -4; D2 antagonist: 33*; D2 ag-2: 0
